ROMK mod: modulates human ROMK potassium channel activity; P48048; Tet-inducible ROMK, thallium flux fluorescence; actives lie on both sides; B-score at 10 µM; hit rate 2% among 130,000; AID 1918;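 active = signal ratio slope over the read window, or its plate-corrected B-score, at least 3 SD from the plate mean, either direction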;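 note: B-score of the F/F0 ratio slope over 7 to 12 s after thallium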
L major viab: reduces viability of Leishmania major promastigotes. resazurin fluorescence viability. inhibition, % at 10 µM. hit rate 9% among 200,000; in the data active = inhibition above about 50%;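 note: promastigotes grown with compound for 44 hours at 28 °C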
Cl transport mod: KCC2 (human) Cl- transport modulation. B-score of Tl+ flux slope (higher = more flux/activation; lower = inhibition) at 10 µM. hit rate 2.2% among 190,000. Q9H2X9. KCC2 cells, thallium flux FluoZin-2 fluorescence. AID 1456;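 active = thallium flux slope and its plate-corrected score both differing from the plate sample mean at a set confidence after two filtering rounds, in either direction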;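 note: slope of fluorescence scaled to starting intensity during 10 to 20 s after thallium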
Target sequence (Q9H2X9 whole entry, looked up): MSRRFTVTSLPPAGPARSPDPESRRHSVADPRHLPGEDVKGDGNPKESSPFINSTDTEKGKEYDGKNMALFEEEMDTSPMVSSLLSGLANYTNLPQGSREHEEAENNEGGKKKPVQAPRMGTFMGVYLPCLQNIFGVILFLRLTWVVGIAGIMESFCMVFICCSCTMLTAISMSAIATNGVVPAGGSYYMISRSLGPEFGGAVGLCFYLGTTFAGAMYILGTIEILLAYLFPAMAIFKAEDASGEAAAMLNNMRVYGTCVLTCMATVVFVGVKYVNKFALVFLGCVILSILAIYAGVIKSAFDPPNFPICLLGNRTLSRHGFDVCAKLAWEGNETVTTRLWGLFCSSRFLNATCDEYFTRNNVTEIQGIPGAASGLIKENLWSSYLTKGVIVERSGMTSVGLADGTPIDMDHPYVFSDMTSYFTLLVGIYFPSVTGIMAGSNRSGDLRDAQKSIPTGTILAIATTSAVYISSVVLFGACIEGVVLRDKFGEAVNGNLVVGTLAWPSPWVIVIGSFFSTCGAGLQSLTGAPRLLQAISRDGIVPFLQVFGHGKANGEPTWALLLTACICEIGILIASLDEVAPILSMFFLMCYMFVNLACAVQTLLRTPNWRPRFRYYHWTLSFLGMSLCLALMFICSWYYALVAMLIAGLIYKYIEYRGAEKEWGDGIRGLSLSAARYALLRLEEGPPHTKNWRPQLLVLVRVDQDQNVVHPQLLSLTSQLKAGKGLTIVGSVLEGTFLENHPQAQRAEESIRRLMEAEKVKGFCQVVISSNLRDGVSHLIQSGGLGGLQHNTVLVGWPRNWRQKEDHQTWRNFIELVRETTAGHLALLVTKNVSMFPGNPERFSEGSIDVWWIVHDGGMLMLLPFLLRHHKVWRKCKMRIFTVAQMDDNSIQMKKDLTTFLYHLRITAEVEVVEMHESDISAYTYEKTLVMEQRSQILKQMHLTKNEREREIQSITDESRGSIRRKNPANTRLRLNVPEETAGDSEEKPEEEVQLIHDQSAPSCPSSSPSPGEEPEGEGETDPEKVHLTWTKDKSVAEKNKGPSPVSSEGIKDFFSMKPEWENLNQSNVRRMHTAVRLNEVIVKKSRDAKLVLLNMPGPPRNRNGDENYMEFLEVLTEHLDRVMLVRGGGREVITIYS
WT yeast gro inh: growth inhibition of WT yeast, mitochondrial fusion screen; inhibition, % at 10 µM; hit rate 2.1% among 190,000; mitochondrial fusion phenotypic screen, WT strain; AID 1362; in the data active = inhibition above about 58%; tested in S. cerevisiae
Calpain2 inh: calpain II (pig) inhibition | inhibition, % at 16 µM | hit rate 0.37% among 220,000 | purified calpain II, fluorogenic peptide substrate, 30 min;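 active = inhibition above about 50%, limit read from the data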
The depositor's hits bear a star; / = no result given. Hits are enriched below; roughly 12% of the tested compounds scored in any of these assays.

SMILES	ROMK mod	L major viab	Cl transport mod	WT yeast gro inh	Calpain2 inh
COc1ccc(-c2ccc(SCC(=O)c3ccccc3)nn2)cc1OC	0.56	61*	-0.97	6	14
CCN1CCN(c2nc(-c3cccnc3)nc3ccccc23)CC1	/	54*	-0.028	6	19
Cc1nc([N+](=O)[O-])c(Br)n1CC(=O)c1ccc(Br)cc1	-0.36	98*	-0.54	34	-52
CC1(C)CC(=O)C=C(NCc2ccc(C(=O)O)cc2)C1	/	/	0.69	/	-8
CC(=O)Nc1ccc(S(=O)(=O)N2CCc3ccccc3C2)cc1	/	-7	-0.15	2	16
CCC(C)NC(=O)c1ccccc1NC(=O)C1COc2ccccc2O1 (stereo not given)	-0.74	9	-1.4	-6	-1
CCC(C)C(=O)Nc1nc(C)c(-c2csc(Nc3ccccc3OC)n2)s1 (stereo not given)	/	99*	-2.4	23	-22
S=C(NCCc1ccccn1)Nc1ccccc1Cl	0.3	9	1.5	4	-6
Cc1cc2cc(CN(Cc3ccco3)S(=O)(=O)c3c(C)ccc4nsnc34)c(=O)[nH]c2cc1C	/	76*	0.018	-19	-67
N#Cc1nc(Cc2cccc3ccccc23)oc1N1CCCCC1	-0.14	14	-6.1*	39	17
O=C(CN(Cc1ccccc1)S(=O)(=O)c1ccc(Br)cc1)NCc1ccco1	/	100*	-1.1	13	37
Cc1c(Cl)cccc1NC(=S)N/N=C/c1ccccc1Cl	0.65	/	1.1	/	1
Cc1ccc(N2CCN(CC(O)COC3CCCCC3)CC2)cc1 (stereo not given)	/	97*	1.7	7	9
CC(C)(C)C(=O)N1CCN(c2ccc([N+](=O)[O-])c(-n3nc(-c4ccccc4)c4ccccc4c3=O)c2)CC1	0.53	57*	1.2	-1	-41
O=C(Nc1cccc([N+](=O)[O-])c1)C12CC3CC(C1)CC(n1cnc([N+](=O)[O-])n1)(C3)C2	/	76*	-0.017	3	25
COc1cc2ncnc(NCc3ccco3)c2cc1OC	-0.13	7	0.019	3	-3
COc1ccc(C2/C=C\CN(C(=O)c3ccccc3)[C@H](Cc3ccccc3)C(=O)N2Cc2ccc(F)cc2)cc1 (stereo not given in full)	/	/	-0.49	/	-34
O=C(COC(=O)c1cccc(S(=O)(=O)NCc2ccccc2)c1)NCC1CCCO1 (stereo not given)	-0.25	-3	-0.48	-15	-22
COc1ccc(NS(=O)(=O)c2cn(C)c(=O)n(C)c2=O)cc1	-0.72	/	0.043	/	8
CC1=C(C(=O)OCc2ccccc2)C(c2ccc(Cl)cc2Cl)NC(=O)N1CCCC(=O)O (stereo not given)	-0.83	-8	-1.8	-9	-34
CCOc1ccc(Cl)cc1CSc1ncn[nH]1	-1.1	4	0.86	-7	15
Cc1ccc(S(=O)(=O)N2CCC(=O)N(CCOC(=O)Nc3ccc(C)c(C)c3)CC2)cc1	0.36	23	-1.1	-1	-9
COc1ccc(NCC(=O)Nc2ccccc2C#N)cc1Cl	-0.79	87*	-0.26	-1	6
O=S(=O)(/C=C/c1ccccc1)N1CCN(c2nc(-c3ccccc3)nc3ccccc23)CC1	-0.1	65*	-0.14	-11	-49
CCOC(=O)Cc1csc(NC(=O)CSc2nnc(-c3ccc(NS(=O)(=O)CC)cc3)o2)n1	0.045	1	0.59	/	/
SMILES	ROMK mod	L major viab	Cl transport mod	WT yeast gro inh	Calpain2 inh
CCN(CC)C(=S)SCC(=O)c1ccc(F)cc1	/	78*	/	-22	-15
Cc1ccc(-c2nc(N)sc2-c2ccc(C)cc2)cc1	-0.3	44	0.36	80*	62*
CC(C)(C)c1ccc(C(=O)OC/C(O)=C(\C#N)c2nc3ccccc3s2)cc1	/	-4	-0.53	2	-33
NC(=O)COC(=O)c1ccc(Cl)c(S(=O)(=O)N(Cc2ccccc2)c2ccc(Cl)cc2)c1	/	-1	-2.1	77*	10
Cc1ccc(NC(=S)N2CCC(N(C)CC3CCCO3)CC2)cc1 (stereo not given)	0.05	76*	1.8	-8	-35
C=C(C)C1CC=C(C)/C(=N/NC(=O)CNc2ccc(OCC)cc2)C1 (stereo not given)	-0.28	100*	-0.21	5	-56
COc1ccc(OC)c(NC(=O)CSc2ncccc2C(=O)O)c1	0.36	-1	0.17	-7	-1
CN1CCN(Cc2ccc(OCc3ccccc3)cc2)CC1	/	95*	-1.9	10	-5
O=C(O)CCC(=O)NCc1cn(-c2ccccc2)nc1-c1cccc(Br)c1	/	59*	3.8	1	-21
Cc1ccc(N2CCN(CC(O)COc3cccc(C)c3)CC2)cc1 (stereo not given)	/	/	/	/	3
COC(=O)C1CCN(Cc2ccc(OCCCN3CCN(c4ccc([N+](=O)[O-])cc4)CC3)cc2)CC1	-2.4	96*	-0.024	34	-7
COc1cccc(OCC(O)CN2CC(C)CC(C)C2)c1 (stereo not given)	/	88*	0.36	-5	-4
CC(=O)N(Cc1cccnc1)c1cccc(-c2nc3ccccc3s2)c1	/	100*	/	23	16
CCCCn1c2ccccc2c2nnc(SCC(=O)NC3=NN=C(c4ccccc4)CS3)nc21	/	15	-0.43	60*	-23
Cc1nn(C)cc1S(=O)(=O)N1CCN(Cc2ccc(F)cc2Cl)CC1	0.53	3	0.1	9	15
COc1ccc(NC(C)=O)cc1S(=O)(=O)Nc1ccc2c(c1)OCCO2	-0.0023	-2	-0.76	0	-26
COC(=O)c1ccc(NC(=O)Cc2ccc(C)cc2)cc1	0.57	65*	-0.21	-14	26
Cc1ccc(C(=O)NNS(=O)(=O)c2ccccc2[N+](=O)[O-])cc1	-0.14	-13	0.65	-8	-25
CCN1CCN(C(c2cccc(OC)c2OC)c2nnnn2Cc2ccco2)CC1 (stereo not given)	0.041	-1	0.19	-3	-20
CCOC(=O)C1(Cc2ccccc2C(F)(F)F)CCN(CCCn2cccn2)CC1	-0.95	88*	-0.16	5	-15
COc1ccc(C(Nc2cc(C)ccn2)c2ccc3ccc(C)nc3c2O)cc1 (stereo not given)	0.3	/	1.9	/	-25
O=C(CN1CCN(Cc2ccc3c(c2)OCO3)CC1)Nc1ccc(F)cc1	-0.46	97*	1.3	17	18
Cc1ccc(/C(COc2ccccc2O)=N\O)cc1	-1.5	6	/	6	-7
COc1cc(/C=C2/NC(=O)N(Cc3ccccc3F)C2=O)ccc1O	-0.98	-9	-0.76	4	9
COc1ccc(CNCc2c(C(=O)N(C)C)nc3ccc(Cl)cn23)c(OC)c1	0.46	0	/	-11	-29
COc1cccc2cc(C(C)N(CCCN3CCOCC3)C(=S)Nc3cccc(C)c3)oc12 (stereo not given)	0.011	18	-0.84	18	15
COc1ccc(C2c3c(ncn(CCN4CCOCC4)c3=N)Oc3ccc4ccccc4c32)cc1OC (stereo not given)	/	100*	1.9	4	-8
